Test results as given in PubChem BioAssay (Tox21).
Where “and” joins values, the source holds several entries; their conditions need not be identical. Equal entries are not always repeated. Results filed as inconclusive are left out. Entries that show only a call come without a potency. The source holds several records for some structures; these can differ, active in one and inactive in another. Calls of active or inactive are those of the source. Unless noted, the call rests on the fitted dose curve; in most records, active means well fitted curve in the direction sought with a large enough effect in the repeat runs; inconclusive means weak or mixed curves; inactive means no such curve, though single readings can be large; an effect the other way counts as inactive or inconclusive.

Assays:
[1] = qHTS assay to identify small molecule agonists of the estrogen receptor alpha (ER-alpha) signaling pathway in the presence of an antagonist - cell viability counter screen (AID 1259386);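 further: cells exposed to compounds for 22 h at 37 °C before the viability read; nearly all actives have a fitted effect of over 30% in size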; further: potency means the concentration at half of the fitted maximal effect
How it was run: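 Steps: 5-day stripped-FBS culture; seed and incubate 24hr; add ICI-182,780 (10.0nM final); pin 15-point compound titration; incubate 22hr at 37C; add CellTiter-Fluor at 21hr; read fluorescence.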

[2] = molecular target: Progesterone receptor (Homo sapiens) (UniProt P06401); assay: qHTS assay to identify small molecule antagonists of the progesterone receptor (PR) signaling pathway (AID 1346795; active means well fitted inhibition curve with a large enough effect in the signal ratio in the repeat runs, not every such curve was filed as active; the % refers to the signal ratio; further: potency means the concentration at half of the fitted maximal effect)
How it was run: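 Beta-lactamase reporter, HEK293T PR-UAS-bla line; 2% charcoal-stripped FBS; 6 hr pre-incubation, 37C/5% CO2. Compound + R5020 1 nM final, 16 hr. LiveBLAzer B/G FRET substrate, 2 hr RT; fluorescence intensity read.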

[3] = qHTS assay to identify small molecule antagonists of the TGF-beta/Smad signaling pathway - cell viability counter screen (AID 1346824); further: nearly all actives have a fitted effect of over 50% in size; further: potency means the concentration at half of the fitted maximal effect
How it was run: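 SBE-bla HEK 293T cells, incubated overnight, then compound plus 0.25 ng/mL TGF-beta1 (stock added) for 5 hr at 37 C. Viability was read in the same wells by CellTiter-Glo luminescence after 30 min at room temperature.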

[4] = qHTS assay to identify small molecule agonists of the TGF-beta/Smad signaling pathway - cell viability counter screen (AID 1346829); further: nearly all actives have a fitted effect of over 45% in size; further: potency means the concentration at half of the fitted maximal effect
How it was run: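 After overnight seating at 37 C and 5% CO2, reporter cells got compounds for 5 hr and FRET substrate for 2 hr; cell viability then came from CellTiter-Glo luminescence.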

[5] = qHTS assay to identify small molecule agonists of the TGF-beta/Smad signaling pathway (AID 1346859; active means well fitted activation curve with a large enough effect in the signal ratio in the repeat runs, not every such curve was filed as active; the % refers to the signal ratio; further: series mostly up to about 77 µM)
How it was run: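 Read-out: fluorescence at 460 and 530 nm (405 nm excitation) after a 2 hr room-temperature incubation with beta-lactamase FRET substrate. SBE-bla HEK 293T cells had been treated with test compounds for 5 hr at 37 C.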

[6] = molecular target: Thyrotropin-releasing hormone receptor (Homo sapiens) (UniProt P34981); assay: qHTS assay to identify small molecule agonists of the thyrotropin-releasing hormone receptor (TRHR) signaling pathway (AID 1346891; calls by dose curve;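 further: HEK293 cells expressing TRHR with calcium dye readout; series mostly up to about 58 µM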)
How it was run: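 HEK293/TRHR cells, 1500 per well, 18 h 37 °C; Ca dye 2 h 37 °C; pin-tool compound addition (agonist mode); kinetic fluorescence 3 min, 1 s reads; 15 concentrations, triplicate.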

[7] = Human pregnane X receptor (PXR) small molecule agonists, qHTS cell viability counter screen (AID 1346977); further: nearly all actives have a fitted effect of over 50% in size; further: potency means the concentration at half of the fitted maximal effect
How it was run: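 Fluorescence read-out (CellTiter-Fluor) of viability in PXR-Luc HepG2 cells, multiplexed with the luciferase agonist read. Compounds in DMSO added after 5hr plating; 24hr total exposure at 37C, 5% CO2.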

[8] = Caspase-3/7 induction in CHO-K1 cells by small molecules, qHTS cell viability counter screen (AID 1346979); further: nearly all actives have a fitted effect of over 35% in size; further: potency means the concentration at half of the fitted maximal effect
How it was run: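 CHO-K1 wt, 1,500 cells/well; 5hr pre-incubation 37C/5% CO2; compound pin transfer (DMSO); 16hr exposure; CellTiter-Fluor added, 1hr, fluorescence read.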

[9] = Caspase-3/7 induction in HepG2 cells by small molecules, qHTS cell viability counter screen (AID 1346981); further: nearly all actives have a fitted effect of over 30% in size; further: potency means the concentration at half of the fitted maximal effect
How it was run: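 The parent HepG2 line is plated at 2,000 cells per well and rested 5 hr before compound pinning from DMSO stocks. Following a 16-hr treatment at 37 C, a fluorogenic live-cell substrate (CellTiter-Fluor) reports viability after 1 hr.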

[10] = molecular target: Nuclear receptor subfamily 1 group I member 2 (Homo sapiens) (UniProt O75469); assay: Human pregnane X receptor (PXR) small molecule agonists, qHTS assay (AID 1346982); further: nearly all actives have a fitted effect of over 35% in size; further: potency means the concentration at half of the fitted maximal effect
How it was run: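 After plating in 5% charcoal-stripped FBS and a 5 hr rest, PXR-Luc HepG2 cells received compounds in DMSO. Following 24 hr at 37 C, ONE-Glo was added and light output read.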

[11] = molecular target: Acetylcholinesterase (Homo sapiens) (UniProt P22303); assay: Acetylcholinesterase (AChE) small molecule antagonists: colormetric cell-based qHTS assay (AID 1347395; calls by dose curve; further: nearly all actives have a fitted effect of over 30% in size)
How it was run: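 SH-SY5Y cells; cpd 30 min 37 C; + DTNB/acetylthiocholine, 90 min 37 C; colorimetric thiocholine read; qHTS.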

[12] = molecular target: Progesterone receptor (Homo sapiens) (UniProt P06401); assay: qHTS assay to identify small molecule agonists of the progesterone receptor (PR) signaling pathway (AID 1346784; calls by dose curve; further: nearly all actives have a fitted effect of over 30% in size; further: potency means the concentration at half of the fitted maximal effect)
How it was run: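 HEK 293T PR-UAS-bla reporter cells, 2% charcoal-stripped FBS; 6 hr settle at 37C/5% CO2, compound (DMSO) 16 hr, LiveBLAzer B/G FRET substrate 2 hr RT, fluorescence intensity read.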

[13] = molecular target: Thyrotropin-releasing hormone receptor (Homo sapiens) (UniProt P34981); assay: qHTS assay to identify small molecule antagonists of the thyrotropin-releasing hormone receptor (TRHR) signaling pathway (AID 1346877; active means well fitted inhibition curve with a large enough effect in the repeat runs, not every such curve was filed as active; further: series mostly up to about 51 µM)
How it was run: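 Human TRHR in HEK293 cells; inhibition of the intracellular calcium rise triggered by 1 nM TRH was followed by fluorescence over 3 min. Compounds were run at 15 concentrations, three replicates each.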

[14] = Caspase-3/7 induction in HepG2 cells by small molecules, qHTS assay (AID 1346978); further: nearly all actives have a fitted effect of over 15% in size; further: potency means the concentration at half of the fitted maximal effect
How it was run: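 Wild-type HepG2 cells, 2,000/well, settled 5 hr at 37 C and 5% CO2, then compound-treated for 17 hr; caspase-3/7 activity read by luminescent Caspase-Glo 3/7 after 30 min at room temperature.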

[15] = Caspase-3/7 induction in CHO-K1 cells by small molecules, qHTS assay (AID 1346980); further: nearly all actives have a fitted effect of over 15% in size; further: potency means the concentration at half of the fitted maximal effect
How it was run: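 Wild-type CHO-K1 cells exposed to compounds for 17hr at 37 C, 5% CO2. Caspase-3/7 activity then measured by Caspase-Glo 3/7 luminescence after 30min at room temperature.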

[16] = molecular target: Nuclear receptor subfamily 1 group I member 2 (Homo sapiens) (UniProt O75469); assay: CYP3A4 induction through human pregnane X receptor (PXR) by small molecules, qHTS assay (AID 1346984); further: nearly all actives have a fitted effect of over 40% in size
How it was run: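 Human PXR activation is tracked via CYP3A4 promoter-luciferase in DPX-2 (HepG2) cells. Compounds treat cells for 24hr at 37C, and luminescence is read after One-Glo.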

[17] = molecular target: Nuclear receptor subfamily 1 group I member 2 (Homo sapiens) (UniProt O75469); assay: Human pregnane X receptor (PXR) activation by small molecules, qHTS assay (AID 1346985); further: nearly all actives have a fitted effect of over 40% in size
How it was run: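 DPX-2 cells (HepG2 co-transfected with a PXR response element and a CYP3A4-promoter luciferase construct) were seeded at 2,000 per well, rested 5 hr at 37C, then exposed to DMSO-dissolved compounds for 24 hr. Activation was read as luciferase luminescence.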

[18] = qHTS assay to identify small molecule antagonists of the progesterone receptor (PR) signaling pathway - cell viability counter screen (AID 1346798); further: potency means the concentration at half of the fitted maximal effect; nearly all actives have a fitted effect of over 50% in size
How it was run: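 Luminescence readout (CellTiter-Glo, 30 min, RT) of viability in PR-UAS-bla HEK293T cells exposed to compound and R5020 agonist for 16 hr at 37C, 5% CO2; run in the same wells as the beta-lactamase reporter read.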

[19] = qHTS assay to identify small molecule agonists of the progesterone receptor (PR) signaling pathway - cell viability counter screen (AID 1346799; calls by dose curve; further: potency means the concentration at half of the fitted maximal effect; nearly all actives have a fitted effect of over 45% in size)
How it was run: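 HEK293T PR-UAS-bla, 3,000 cells/well, 2% charcoal-stripped FBS; 6 h settle, compound 16 h at 37C/5% CO2; LiveBLAzer 2 h RT, then CellTiter-Glo 30 min RT, luminescence read.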

[20] = molecular target: Nuclear receptor subfamily 1 group I member 2 (Rattus norvegicus) (UniProt Q9R1A7); assay: Rat pregnane X receptor (rPXR) activation by small molecules, qHTS assay (AID 1346983); details: rPXR luciferase reporter cells, One-Glo luminescence, 24 h; max activation: stronger effect = higher value; further: nearly all actives have a fitted effect of over 20% in size
How it was run: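 Cell-based rPXR activation assay: rPXR cells, 2,000 per well, rested 5hr at 37 C, then exposed to compounds in DMSO for 24 hr at 37 C. Luciferase activity read by One-Glo luminescence after 30 min at room temperature.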

Progesterone receptor (Homo sapiens), sequence (P06401 whole entry, looked up): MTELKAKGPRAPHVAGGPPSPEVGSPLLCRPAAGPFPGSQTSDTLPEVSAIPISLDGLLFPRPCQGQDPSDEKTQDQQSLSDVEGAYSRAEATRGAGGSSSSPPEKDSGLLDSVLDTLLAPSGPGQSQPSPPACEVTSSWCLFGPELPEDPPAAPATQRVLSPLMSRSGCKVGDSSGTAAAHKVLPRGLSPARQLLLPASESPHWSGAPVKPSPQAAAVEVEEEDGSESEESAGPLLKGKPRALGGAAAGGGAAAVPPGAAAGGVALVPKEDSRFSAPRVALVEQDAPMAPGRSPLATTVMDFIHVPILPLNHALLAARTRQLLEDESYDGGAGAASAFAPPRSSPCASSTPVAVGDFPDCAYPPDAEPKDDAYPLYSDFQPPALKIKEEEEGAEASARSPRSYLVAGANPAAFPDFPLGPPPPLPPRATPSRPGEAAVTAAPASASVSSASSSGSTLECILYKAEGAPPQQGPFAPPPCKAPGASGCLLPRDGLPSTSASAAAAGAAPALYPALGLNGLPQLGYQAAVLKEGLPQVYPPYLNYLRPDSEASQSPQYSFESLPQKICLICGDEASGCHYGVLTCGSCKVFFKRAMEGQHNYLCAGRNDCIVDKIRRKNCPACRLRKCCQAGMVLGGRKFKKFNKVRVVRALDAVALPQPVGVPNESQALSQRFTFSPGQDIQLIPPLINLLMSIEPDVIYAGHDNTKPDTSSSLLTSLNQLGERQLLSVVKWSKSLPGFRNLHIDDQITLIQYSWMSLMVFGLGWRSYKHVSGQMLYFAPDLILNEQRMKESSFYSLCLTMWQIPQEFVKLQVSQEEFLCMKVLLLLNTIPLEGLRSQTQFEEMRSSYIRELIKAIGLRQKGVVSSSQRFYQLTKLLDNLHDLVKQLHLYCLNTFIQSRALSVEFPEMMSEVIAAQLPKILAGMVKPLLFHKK
Thyrotropin-releasing hormone receptor (Homo sapiens), sequence (P34981 whole entry, looked up): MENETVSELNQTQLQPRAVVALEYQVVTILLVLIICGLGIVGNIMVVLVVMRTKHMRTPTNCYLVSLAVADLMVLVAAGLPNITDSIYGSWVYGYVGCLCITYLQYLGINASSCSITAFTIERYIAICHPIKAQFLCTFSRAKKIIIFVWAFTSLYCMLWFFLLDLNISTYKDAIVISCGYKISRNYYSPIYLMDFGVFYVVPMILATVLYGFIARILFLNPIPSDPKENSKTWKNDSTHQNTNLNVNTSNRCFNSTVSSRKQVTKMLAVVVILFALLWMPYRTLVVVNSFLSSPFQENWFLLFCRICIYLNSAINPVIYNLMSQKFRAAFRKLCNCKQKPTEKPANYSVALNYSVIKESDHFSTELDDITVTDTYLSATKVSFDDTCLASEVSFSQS
Acetylcholinesterase (Homo sapiens), sequence (P22303 whole entry, looked up): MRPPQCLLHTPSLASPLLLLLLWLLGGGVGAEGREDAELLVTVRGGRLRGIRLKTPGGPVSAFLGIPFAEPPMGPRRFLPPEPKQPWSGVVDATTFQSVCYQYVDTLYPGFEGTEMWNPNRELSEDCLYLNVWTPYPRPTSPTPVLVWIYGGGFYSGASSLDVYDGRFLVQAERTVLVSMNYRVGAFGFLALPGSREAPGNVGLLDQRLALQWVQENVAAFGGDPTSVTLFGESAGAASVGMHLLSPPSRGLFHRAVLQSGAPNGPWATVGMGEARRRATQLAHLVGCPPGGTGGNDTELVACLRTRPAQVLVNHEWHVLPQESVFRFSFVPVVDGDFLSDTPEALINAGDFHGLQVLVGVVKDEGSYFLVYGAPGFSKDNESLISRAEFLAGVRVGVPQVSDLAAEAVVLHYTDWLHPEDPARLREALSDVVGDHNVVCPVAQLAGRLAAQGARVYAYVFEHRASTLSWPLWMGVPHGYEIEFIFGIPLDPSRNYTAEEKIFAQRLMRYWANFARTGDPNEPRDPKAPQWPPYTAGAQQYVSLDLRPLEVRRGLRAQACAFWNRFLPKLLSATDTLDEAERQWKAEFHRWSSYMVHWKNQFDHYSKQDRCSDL
Nuclear receptor subfamily 1 group I member 2 (Homo sapiens), sequence (O75469 whole entry, looked up): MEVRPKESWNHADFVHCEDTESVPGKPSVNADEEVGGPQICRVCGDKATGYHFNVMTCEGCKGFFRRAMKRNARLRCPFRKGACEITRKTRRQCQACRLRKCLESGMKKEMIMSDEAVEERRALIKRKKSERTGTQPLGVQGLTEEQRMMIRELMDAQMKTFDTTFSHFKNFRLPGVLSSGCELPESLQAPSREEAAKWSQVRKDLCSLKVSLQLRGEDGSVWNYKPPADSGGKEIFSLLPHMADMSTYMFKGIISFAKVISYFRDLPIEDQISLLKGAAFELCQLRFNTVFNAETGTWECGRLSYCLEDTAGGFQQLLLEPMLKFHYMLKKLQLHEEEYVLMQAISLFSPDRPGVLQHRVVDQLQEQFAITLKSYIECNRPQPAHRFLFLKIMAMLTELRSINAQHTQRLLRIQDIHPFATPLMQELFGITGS
Nuclear receptor subfamily 1 group I member 2 (Rattus norvegicus), sequence (Q9R1A7 whole entry, looked up): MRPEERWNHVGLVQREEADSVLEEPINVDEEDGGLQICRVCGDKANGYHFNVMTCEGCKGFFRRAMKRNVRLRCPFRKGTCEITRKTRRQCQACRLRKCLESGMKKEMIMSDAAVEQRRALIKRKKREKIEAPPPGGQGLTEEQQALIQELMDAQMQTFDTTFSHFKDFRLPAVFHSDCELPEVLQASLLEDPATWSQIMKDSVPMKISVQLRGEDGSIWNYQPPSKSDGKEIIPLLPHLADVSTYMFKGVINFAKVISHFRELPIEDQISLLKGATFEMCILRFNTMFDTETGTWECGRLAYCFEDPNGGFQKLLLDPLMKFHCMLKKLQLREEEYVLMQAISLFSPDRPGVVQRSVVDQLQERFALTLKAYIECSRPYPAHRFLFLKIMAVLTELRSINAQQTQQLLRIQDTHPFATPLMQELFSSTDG

Row | Structure (SMILES) | Potency [1] | Potency [2] | Potency [3] | Potency [4] | outcome [5] | Potency [6] | Potency [7] | Potency [8] | Potency [9] | Potency [10] | Potency [11] | Potency [12] | Potency [13] | Potency [14] | Potency [15] | Potency [16] | Potency [17] | Potency [18] | Potency [19] | max activation [20]
1 | CC(C)CC(C)(c1ccc(O)cc1)c1ccc(O)cc1 | inactive | 6.11 µM (active) | inactive | inactive | inactive | inactive | 50.1 µM (active) | 61.3 µM (active) and 61.1 µM (active) | 68.7 µM (active) and 61.1 µM (active) | 8.65 µM (active) and 13.7 µM (active) | inactive | – | – | – | – | – | – | – | – | –
2 | C[C@]12Cc3nonc3C[C@@H]1CC[C@@H]1[C@@H]2CC[C@@]2(C)[C@H]1CC[C@]2(C)O | inactive | – | – | – | inactive | inactive | inactive | 11.9 µM (active) | inactive | 29.8 µM (active) | inactive | 1.19 µM (active) | inactive | inactive | inactive | inactive | inactive | – | – | –
3 | CCC[CH2][Sn]([CH2]CCC)([CH2]CCC)[O]C(=O)c1ccccc1 | 10.9 µM (active) | – | 3.47 µM (active) | 2.45 µM (active) | – | – | 1.22 µM (active) | 0.77 µM (active) | 4.86 µM (active) | 0.486 µM (active) | inactive | – | – | 3.06 µM (active) | 1.93 µM (active) | – | – | 2.17 µM (active) | 2.43 µM (active) | –
4 | O=c1[nH]c2ccccc2n1C1CCN(CCCC(c2ccc(F)cc2)c2ccc(F)cc2)CC1 | 54.5 µM (active) | 26.6 µM (active) | – | 49 µM (active) and inactive | inactive | – | – | 30.6 µM (active) and 26.6 µM (active) | 54.5 µM (active) | inactive | inactive | – | – | 61.1 µM (active) | – | – | – | 30.6 µM (active) | – | –
5 | CC(C)(C)C(O)C(Oc1ccc(-c2ccccc2)cc1)n1cncn1 (centres undefined) | inactive | 61.1 µM (active) | inactive | inactive | inactive | inactive | 61.1 µM (active) | 61.1 µM (active) | – | 19.3 µM (active) | inactive | – | inactive | inactive | inactive | – | – | – | – | –
6 | CC(=O)/C=C/c1ccc2c(c1)OCO2 | inactive | – | inactive | inactive | inactive | – | – | – | – | 61.4 µM (active) | – | inactive | – | inactive | – | – | – | – | – | –
7 | CC(c1ccc(O)cc1)c1ccc(O)cc1 | inactive | 6.86 µM (active) | inactive | inactive | inactive | inactive | inactive | inactive | inactive | 45.5 µM (active) and 61.1 µM (active) | inactive | – | inactive | inactive | inactive | – | – | – | – | –
8 | CCCCCCCCCC[N+](C)(C)CCCCCCCCCC | 68.6 µM (active) | – | 43.6 µM (active) | 38.9 µM (active) | – | inactive | 27.3 µM (active) | 19.3 µM (active) | 68.6 µM (active) | inactive | – | – | – | – | – | inactive | inactive | 19.3 µM (active) | 8.63 µM (active) | -13.5% (inactive)
